# Assay results from PubChem BioAssay.
# A number with no mark means an inactive call. For some assays here: Measured potencies and affinities stand elsewhere. Active and inactive are the calls of the source. Unless noted, the rule behind the calls is not given here.
# Assays:
# [1] = antimalarial activity against Dd2 strain (AID 2302;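 active = growth inhibition above 50% at the single 2 µM test dose, taken to imply half-maximal potency below 2 µM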;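 note: 0% = DMSO untreated growth and 100% = chloroquine plus artemisinin killed control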); conditions: P. falciparum Dd2 in RBCs, LDH growth readout, 72 h; at 2 µM; stronger effect = higher value
# [2] = HepG2 cytotoxicity, primary screen, cytotoxicity control for P. falciparum antimalarial project, cell-based, ATP luminescence (AID 2303;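 active = inhibition above 50%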;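 note: 0% = DMSO wells and 100% = digitonin-killed cells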); conditions: HepG2 viability, 24-48 h, at 10 µM, stronger effect = higher value
# [3] = biological target: L-lactate dehydrogenase (Plasmodium falciparum (isolate CDC / Honduras)) (UniProt Q27743); assay: PfLDH activity inhibition – cell lysate, 3D7 strain, counter-screen for P. falciparum growth inhibition project (AID 2304);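 note: 0% = vehicle and 100% = reference inhibitor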; conditions: P. falciparum 3D7 crude extract, LDH APAD/NBT absorbance; at 2 µM; stronger effect = higher value
# L-lactate dehydrogenase (Plasmodium falciparum (isolate CDC / Honduras)), sequence (Q27743 whole entry, looked up): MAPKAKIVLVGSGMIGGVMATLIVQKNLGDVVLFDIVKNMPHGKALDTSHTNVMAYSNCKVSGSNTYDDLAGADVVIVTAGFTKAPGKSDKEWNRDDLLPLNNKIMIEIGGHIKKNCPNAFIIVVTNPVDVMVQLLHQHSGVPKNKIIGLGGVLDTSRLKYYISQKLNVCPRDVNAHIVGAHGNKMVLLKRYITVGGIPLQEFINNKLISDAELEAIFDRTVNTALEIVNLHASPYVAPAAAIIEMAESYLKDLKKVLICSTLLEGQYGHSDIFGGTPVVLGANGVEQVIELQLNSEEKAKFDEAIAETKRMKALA
# [4] = inhibition of 3D7 malaria parasite growth – strain 3D7 (AID 2306);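 note: 0% = DMSO wells and 100% = chloroquine plus artemisinin control wells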; conditions: P. falciparum 3D7 erythrocytic growth, LDH absorbance, 72 h; at 2 µM; stronger effect = higher value
# [5] = biological target: Calcium-dependent protein kinase 1 (Plasmodium falciparum (isolate 3D7)) (UniProt P62344); assay: PfCDPK1 kinase inhibitors, biochemical, TCAMS library (AID 1159585; cut-off not given, nearly all actives have IC50 up to about 0.98 µM;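 note: inhibitors leave more ATP so luminescence rises with inhibition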); conditions: recombinant PfCDPK1, Kinase-Glo ATP depletion luminescence
# Calcium-dependent protein kinase 1 (Plasmodium falciparum (isolate 3D7)), sequence (P62344 whole entry, looked up): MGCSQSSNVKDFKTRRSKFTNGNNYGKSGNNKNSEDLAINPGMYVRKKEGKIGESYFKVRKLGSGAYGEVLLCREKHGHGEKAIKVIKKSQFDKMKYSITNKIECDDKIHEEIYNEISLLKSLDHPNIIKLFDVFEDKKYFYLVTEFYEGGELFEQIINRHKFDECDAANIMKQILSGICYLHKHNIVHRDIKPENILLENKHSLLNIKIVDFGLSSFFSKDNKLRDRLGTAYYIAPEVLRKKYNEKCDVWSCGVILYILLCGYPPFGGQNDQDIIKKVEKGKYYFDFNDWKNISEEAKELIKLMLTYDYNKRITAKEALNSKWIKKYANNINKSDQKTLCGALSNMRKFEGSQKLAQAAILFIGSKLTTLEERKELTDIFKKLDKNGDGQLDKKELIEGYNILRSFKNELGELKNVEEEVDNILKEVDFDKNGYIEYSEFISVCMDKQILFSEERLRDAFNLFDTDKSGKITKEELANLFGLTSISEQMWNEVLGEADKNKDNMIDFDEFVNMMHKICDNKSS
# [6] = biological target: Plasmodium falciparum protein kinase 6 (PK6, PF3D7_1337100) (UniProt Q8IDW1); assay: PfPK6 kinase inhibitors, biochemical, TCAMS library (AID 1159586); conditions: recombinant PfPK6, Kinase-Glo ATP depletion luminescence
# Plasmodium falciparum protein kinase 6 (PK6, PF3D7_1337100), sequence (Q8IDW1 1-305): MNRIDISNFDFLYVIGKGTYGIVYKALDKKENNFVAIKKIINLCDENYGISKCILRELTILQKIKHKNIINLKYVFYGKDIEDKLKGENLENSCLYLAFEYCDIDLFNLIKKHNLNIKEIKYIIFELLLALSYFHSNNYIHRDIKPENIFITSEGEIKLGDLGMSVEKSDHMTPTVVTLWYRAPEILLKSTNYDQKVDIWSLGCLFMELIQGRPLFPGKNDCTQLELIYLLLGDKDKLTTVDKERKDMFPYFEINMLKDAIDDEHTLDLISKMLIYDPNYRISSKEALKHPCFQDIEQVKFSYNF
# [7] = biological target: Protein kinase 7 (PK7), Plasmodium falciparum 3D7 (PF3D7_0213400) (UniProt Q7YTF7); assay: inhibition of Plasmodium PK7 catalytic activity – biochemical, TCAMS antimalarial set, Kinase-Glo luminescence (AID 1159587); conditions: recombinant PfPK7, Kinase-Glo ATP depletion luminescence
# Protein kinase 7 (PK7), Plasmodium falciparum 3D7 (PF3D7_0213400), sequence (Q7YTF7 1-343): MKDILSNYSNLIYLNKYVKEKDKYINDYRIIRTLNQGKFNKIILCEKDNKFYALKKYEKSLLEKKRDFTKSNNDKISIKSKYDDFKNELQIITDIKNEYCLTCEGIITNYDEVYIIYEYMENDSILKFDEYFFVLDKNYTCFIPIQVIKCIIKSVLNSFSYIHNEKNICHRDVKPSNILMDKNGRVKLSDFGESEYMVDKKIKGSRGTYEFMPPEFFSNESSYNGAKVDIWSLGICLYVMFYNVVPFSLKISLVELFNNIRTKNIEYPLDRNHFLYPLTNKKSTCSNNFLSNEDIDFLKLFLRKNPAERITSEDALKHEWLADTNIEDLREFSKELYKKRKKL
# [8] = biological target: Calcium-dependent protein kinase 4 (Plasmodium falciparum (isolate 3D7)) (UniProt Q8IBS5); assay: PfCDPK4 kinase inhibitors, biochemical, TCAMS library (AID 1159588; cut-off not given, nearly all actives have IC50 up to about 0.91 µM); conditions: recombinant PfCDPK4, Kinase-Glo ATP depletion luminescence
# Calcium-dependent protein kinase 4 (Plasmodium falciparum (isolate 3D7)), sequence (Q8IBS5 whole entry, looked up): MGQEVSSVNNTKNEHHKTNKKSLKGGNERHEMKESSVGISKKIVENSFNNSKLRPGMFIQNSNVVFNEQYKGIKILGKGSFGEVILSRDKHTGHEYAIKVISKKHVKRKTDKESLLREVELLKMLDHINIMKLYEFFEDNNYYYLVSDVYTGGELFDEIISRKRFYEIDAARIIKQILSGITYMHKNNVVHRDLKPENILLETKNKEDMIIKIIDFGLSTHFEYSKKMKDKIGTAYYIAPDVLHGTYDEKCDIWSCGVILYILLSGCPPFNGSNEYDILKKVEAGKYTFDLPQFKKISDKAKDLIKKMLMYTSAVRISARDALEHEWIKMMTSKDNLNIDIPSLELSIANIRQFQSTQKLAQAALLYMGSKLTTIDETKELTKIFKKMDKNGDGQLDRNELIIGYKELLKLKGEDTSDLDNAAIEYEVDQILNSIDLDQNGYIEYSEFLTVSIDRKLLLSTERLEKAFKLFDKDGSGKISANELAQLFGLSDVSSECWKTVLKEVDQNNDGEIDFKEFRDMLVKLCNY
Structure (SMILES),growth inhibition [1],inhibition [2],inhibition [3] [%],growth inhibition [4],outcome [5],outcome [6],outcome [7],outcome [8]
OC1CCCN(Cc2ccc(-c3ccc(-c4nc5ccccc5[nH]4)cc3)cc2)C1 (stereo not given),77% (active),46%,-4,100% (active),inactive,inactive,inactive,inactive
CC(C)c1ccc(NS(=O)(=O)c2cccc(C(=O)NC3CCN(CC4CCCCC4)CC3)c2)cc1,69% (active),71% (active),0,93% (active),inactive,inactive,inactive,inactive
NC1CCN(c2nc(NCCc3ccc(O)cc3)nc(NCc3ccccc3-c3ccccc3)n2)CC1,32%,14%,4,99% (active),inactive,inactive,inactive,inactive
N#Cc1cccc(NC(=O)Nc2cccc(OC3CCN(Cc4ccccc4)CC3)c2)c1,48%,5%,1,100% (active),inactive,inactive,inactive,inactive
COc1ccc(CNCc2cccc(-c3ccc(-c4nc5c(C)cccc5[nH]4)s3)c2)cc1,65% (active),24%,7,103% (active),inactive,inactive,inactive,inactive
CN1CCN(CCCN(Cc2cccc(-c3cccc(CNC4CCCC4)c3)c2)C(=O)CCC2CCCC2)CC1,96% (active),35%,-3,100% (active),inactive,inactive,inactive,inactive
O=C(Nc1ccc(SC(F)(F)F)cc1)Nc1ccc(Cl)c(Cl)c1,99% (active),15%,4,98% (active),inactive,inactive,inactive,inactive
O=C(Nc1ccc(Cn2ncc(N3CCCNCC3)c(Cl)c2=O)cc1)Nc1cccc(Oc2ccccc2)c1,41%,8%,-5,81% (active),inactive,inactive,inactive,inactive
C=C[C@H]1CN(CCCCCCC)CC[C@H]1CCNc1ccnc2ccc(OC)cc12,81% (active),99% (active),7,95% (active),inactive,inactive,inactive,inactive
N#Cc1ccc(NC(=NCc2cccnc2)Nc2ccc(-c3ccccc3)cc2)c(O)c1,46%,2%,-3,101% (active),inactive,inactive,inactive,inactive
CN1CCN(c2cccc(-c3nnc(-c4ccc(OCC(=O)NCc5ccc(C(F)(F)F)cc5)c([N+](=O)[O-])c4)o3)c2)CC1,44%,35%,-4,90% (active),inactive,inactive,inactive,inactive
CCOC(=O)C1=C(C)NC2=C(C(=O)CCC2)C1c1cn(Cc2ccc(Cl)cc2Cl)nc1-c1ccccc1 (stereo not given),96% (active),-5%,-2,100% (active),inactive,inactive,inactive,inactive
Cc1cc(NCC(c2ccccc2)c2ccccc2)nc(NCC2CCCCC2)n1,93% (active),12%,3,100% (active),inactive,inactive,inactive,inactive
CCCC(=O)Nc1ccc(OCCCN(Cc2cccc(C(F)(F)F)c2)c2ccc(C#N)c(C(F)(F)F)c2)cc1,89% (active),-12%,-5,90% (active),inactive,inactive,inactive,inactive
O=C(Nc1ccc(Cl)cc1)c1cccc(S(=O)(=O)NC2CCN(CC3CCCCC3)CC2)c1,11%,67% (active),0,92% (active),inactive,inactive,inactive,inactive
O=C1COC2(CN1C1CCN(Cc3ccc(O)c(Cl)c3)C1)c1ccccc1-c1ccccc12 (stereo not given),63% (active),5%,3,93% (active),inactive,inactive,inactive,inactive
CN1CC=C(c2csc3ccc(NC(=O)Nc4ccc(-c5ccncc5)c5ccccc45)cc23)CC1,99% (active),20%,1,93% (active),inactive,inactive,inactive,inactive
O=C(CCc1cnc[nH]1)Nc1cccc(-c2cccc(-c3nc4ccccc4[nH]3)c2)c1,25%,8%,3,101% (active),inactive,inactive,inactive,inactive
COc1cc(NCC(O)CNc2cc(OC)c3ccccc3n2)nc2ccccc12,93% (active),42%,5,100% (active),inactive,inactive,inactive,inactive
CN1CCN(Cc2ccc(-c3ccc4c(Nc5ccc(Oc6ccccn6)cc5)ccnc4c3)o2)CC1,99% (active),13%,-3,101% (active),inactive,inactive,inactive,inactive

Structure (SMILES),growth inhibition [1],inhibition [2],inhibition [3] [%],growth inhibition [4],outcome [5],outcome [6],outcome [7],outcome [8]
CN1CCN(CC(=O)Nc2cccc(-c3cccc(-c4nc5ccccc5[nH]4)c3)c2)CC1,27%,11%,3,90% (active),inactive,inactive,inactive,inactive
Nc1nc(N)c2c(Oc3cccnc3)cccc2n1,-1%,65% (active),6,93% (active),inactive,inactive,inactive,inactive
CCN1CCN(Cc2ccc3nc(-c4cc(C)n(Cc5cc(Cl)ccc5OCc5ccccc5)n4)[nH]c3c2)CC1,97% (active),11%,2,102% (active),inactive,inactive,inactive,inactive
COc1cccc(CCNc2nc(NCc3ccccc3)c3cc(OC)c(OC)cc3n2)c1,99% (active),20%,-6,100% (active),inactive,inactive,inactive,inactive
CC1(C)N=C(N)N=C(N)N1c1ccc(Oc2ccc(Cl)cc2)c(Cl)c1,20%,13%,-2,97% (active),inactive,inactive,inactive,inactive
CN(C)CCC(O)(c1ccc(Br)cc1)c1cccnc1 (stereo not given),1%,22%,5,96% (active),inactive,inactive,inactive,inactive
O=c1cc(NCCCNC2CCOc3c(Cl)cccc32)[nH]c2ccccc12 (stereo not given),27%,-3%,3,96% (active),inactive,inactive,inactive,inactive
NCCNc1ccc([N+](=O)[O-])cc1C(=O)Nc1cccc(C(F)(F)F)c1,33%,1%,0,94% (active),inactive,inactive,inactive,inactive
CN1C(C)(C)CC(NC(=O)c2ccc(-c3cc4cc(Cl)c(Cl)cc4[nH]3)o2)CC1(C)C,43%,21%,-4,101% (active),inactive,inactive,inactive,inactive
Cc1cccc2[nH]c(-c3cccc(-c4ccc(NC(=O)C(C)(C)c5ccccn5)cc4)c3)nc12,4%,-3%,-1,97% (active),inactive,inactive,inactive,inactive
Nc1cccc(CNCc2ccc(-c3cccc(-c4nc5ccccc5[nH]4)c3)cc2)c1,78% (active),12%,6,103% (active),inactive,inactive,inactive,inactive
Cc1cc(N2CCCC2)nc(Nc2ccc(NC(=O)c3ccc4c(c3)OCO4)cc2)n1,67% (active),26%,-4,101% (active),inactive,inactive,inactive,inactive
Cn1c2c(c3ccccc31)CN(CCC1(c3ccc(Cl)c(Cl)c3)CN(C(=O)c3ccccc3)CCO1)CC2 (stereo not given),88% (active),10%,3,97% (active),inactive,inactive,inactive,inactive
CC(=O)Nc1ccc(CN(Cc2ccc(C)cc2)Cc2cccc(Oc3ccccc3)c2)cc1,87% (active),34%,1,84% (active),inactive,inactive,inactive,inactive
CC(=O)N1CCC(C(=O)Nc2ccc(-c3cccc(-c4nc5c(C)cccc5[nH]4)c3)cc2)CC1,27%,85% (active),-1,84% (active),inactive,inactive,inactive,inactive
Cc1ccc(NC(=O)c2ccc(N3CCN(c4ccncc4)CC3)cn2)cc1F,77% (active),2%,2,98% (active),inactive,inactive,inactive,inactive
Cc1ccc(/C=C/C(=O)NCCCCCN2CCCN(C(=O)Nc3ccc(Cl)c(Cl)c3)CC2)cc1,1%,24%,2,95% (active),inactive,inactive,inactive,inactive
CCC(=O)Oc1ccc(NC(=O)c2cccc(OC)c2)cc1,3%,17%,6,98% (active),inactive,inactive,inactive,inactive
COc1ccc(-c2ccc(NC(=O)c3ccc(Cl)cc3)cc2)cc1CN1CCC(O)CC1,15%,20%,5,89% (active),inactive,inactive,inactive,inactive
COc1ccccc1CCNc1nc(C)cc(N[C@@H](CC(C)C)C(=O)NCCc2ccccc2)n1,81% (active),12%,-2,97% (active),inactive,inactive,inactive,inactive
